# Measurements published in PubChem BioAssay (NCI).
# The panel holds about 83,000 compounds, 20% with a hit somewhere; the sample as a whole holds those more often.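 Growth was measured after 48 h exposure to one concentration of compound in 96-well plates. Values under 10 count as active.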 Unmarked numbers belong to inactive results. The source made the active and inactive calls.
# Columns and labels:
# Assay in all cases: NCI-60 one-dose screen, 48 h (100 = growth as untreated, 0 = no growth, -100 = all killed)
# Conditions in all cases: 10 µM
# HT29 colon = test system: HT29 colon
# SNB-75 CNS = test system: SNB-75 CNS
# SNB-19 CNS = test system: SNB-19 CNS
# U251 CNS = test system: U251 CNS
# PC-3 prostate = test system: PC-3 prostate
# SK-MEL-5 melanoma = test system: SK-MEL-5 melanoma
# UACC-62 melanoma = test system: UACC-62 melanoma
# SK-MEL-28 melanoma = test system: SK-MEL-28 melanoma
# SK-MEL-2 melanoma = test system: SK-MEL-2 melanoma
# LOX IMVI melanoma = test system: LOX IMVI melanoma
SMILES,growth (HT29 colon),growth (SNB-75 CNS),growth (SNB-19 CNS),growth (U251 CNS),growth (PC-3 prostate),growth (SK-MEL-5 melanoma),growth (UACC-62 melanoma),growth (SK-MEL-28 melanoma),growth (SK-MEL-2 melanoma),growth (LOX IMVI melanoma)
COc1ccc(-c2nc3ccccn3c2-c2nnc(-c3cc(OC)c(OC)c(OC)c3)o2)cc1,70.4%,59.9%,44.5%,45.8%,98.2%,44.7%,68.5%,83.6%,92.1%,–
O=C(NN1C(=O)CSC1c1ccc(Cl)cc1)c1cccnc1 (centres undefined),109%,110%,113%,99.5%,93.6%,102%,125%,–,109%,102%
COc1cc(C(=O)/C=C/c2cc(-c3cc(OC)c(OC)c(OC)c3)n[nH]2)cc(OC)c1OC,-47.5% (active),54.9%,55.4%,-57.9% (active),12.9%,21.3%,51%,-59.5% (active),4.38% (active),–
O=C1Nc2ccccc2C1=NC1CCCCC1,99.2%,88.1%,111%,101%,94%,94.3%,105%,115%,88.6%,–
COc1ccc2c(c1)C(=O)c1c-2c(OCCN(C)C)nc2cc(OC)c(OC)cc12,30.1%,51.7%,57.1%,50.5%,69.2%,89.7%,83.1%,112%,54.3%,–
CCCCCCCNc1nc(C=O)ncc1-c1ccc(C(F)(F)F)cc1,86.8%,97%,91.1%,86.1%,79.8%,97.6%,116%,104%,–,–
CN(C)CCCn1c(=O)c2ccccc2c2cnc3[nH]ccc3c21,-9.52% (active),26.5%,13.6%,8.32% (active),-9.22% (active),10.3%,-20.2% (active),21.1%,-8.38% (active),–
N=C(N)c1ccc(-c2ccc(-c3ccco3)o2)cc1,5.15% (active),22.2%,68.4%,53.5%,59.8%,76%,95.9%,75.1%,108%,–
Cc1cccc2c(NCCN(C)C)c3cccc(C(=O)NCCN(C)C)c3nc12,-43.7% (active),-24.7% (active),14.5%,-43% (active),-31% (active),3.71% (active),20.8%,–,-6.23% (active),-61.9% (active)
C=C(NC(=O)C(=C)NC(=O)c1csc(C2=NC3c4csc(n4)C4NC(=O)c5csc(n5)C(C(C)(O)C(C)O)NC(=O)C5CSC(=N5)/C(=C/C)NC(=O)C(C(C)O)NC(=O)c5csc(n5)C3(CC2)NC(=O)C(C)NC(=O)C(=C)NC(=O)C(=C)NC(=O)C(C(C)C)NC2C=Cc3c(C(C)O)cc(nc3C2O)C(=O)OC4C)n1)C(N)=O (centres undefined),-2.13% (active),-10.9% (active),16.8%,-46% (active),9.64% (active),-56.2% (active),5.94% (active),–,-17.7% (active),-52.7% (active)
COc1ccc(OC)c2c1C(=O)CC2C (centres undefined),108%,93%,99.6%,100%,97.5%,94.4%,96.4%,101%,121%,–
CCOC(=O)N1C/C(=C/c2ccc(Cl)cc2)C(=O)/C(=C/c2ccc(Cl)cc2)C1,-40% (active),66%,–,12.1%,49.4%,88.1%,67.6%,105%,84.7%,-56.8% (active)
O=C1OCC2=C1C(c1cccc(Br)c1)c1cc3c(cc1N2CCO)CCC3 (centres undefined),-12.1% (active),37.5%,–,5.68% (active),22.4%,-12.6% (active),20.2%,62%,–,15.5%
Cc1cc2ccccc2nc1-c1ccccc1F,119%,112%,–,91.1%,94.3%,102%,105%,116%,111%,97.8%
COc1ccc2nc3ccccc3c(NCCNCC(C)O)c2c1 (centres undefined),1.38% (active),28.1%,–,1.29% (active),4.7% (active),10.3%,-59.9% (active),8.18% (active),-21.8% (active),-47.1% (active)
O=C(Nc1cccc(Cl)c1)Nc1nccs1,94.4%,91.6%,–,94.1%,94.5%,89.7%,79.8%,103%,97.2%,94.1%
COc1cc(C)ccc1C(=O)c1ccc(C)cc1OC,2.74% (active),8.51% (active),–,18.3%,17.6%,25.9%,42.3%,58.5%,17.2%,31.5%
N#CCCN1C/C(=C/c2ccc(Br)cc2)C(=O)/C(=C/c2ccc(Br)cc2)C1,-33.8% (active),33.3%,–,-80.8% (active),-34% (active),1.94% (active),-75% (active),-36.8% (active),5.41% (active),-71.3% (active)
CC1CC(=O)OC(C)C1 (centres undefined),112%,78.9%,–,101%,101%,100%,114%,102%,90.1%,102%
CC(C)N(CCNc1nc(C(Cl)(Cl)Cl)nc2cc(Cl)ccc12)C(C)C,-32.9% (active),8.33% (active),–,-61.5% (active),-5.1% (active),-97% (active),-62.2% (active),-80.9% (active),-60% (active),-80.2% (active)
Clc1ccc(-c2cn(-c3ccccc3)c(-c3ccccc3)n2)c(Cl)c1,-100% (active),-83.3% (active),–,-100% (active),-98.3% (active),68.1%,37%,6.05% (active),–,–
ClCCOCCn1cnc2c(Cl)nc(Cl)nc21,36.6%,57.1%,88.2%,67.3%,35.2%,52.3%,45.1%,72.8%,67.6%,–
O=c1oc2cc(OS(=O)(=O)c3ccccc3)ccc2c2c1CCCCC2,10%,69.5%,–,34.4%,29.5%,26%,57.2%,73.2%,–,63.8%
Nc1ncnc2[nH]c(=O)[nH]c12,105%,84.6%,–,97.8%,201%,100%,92.3%,107%,–,95.2%
CN(C)N=Nc1nn(C(=O)Nc2ccc(Cc3ccccc3)cc2)c2ccccc12,41%,101%,–,67.9%,29.5%,-37.5% (active),-8.25% (active),43.2%,58.4%,1.48% (active)
CCN1Cc2c(/C=C/c3ccccc3)nc3ccc(OC)cc3c2N(c2cccc(Cl)c2)C1,64.2%,63.6%,–,76%,20.2%,20.6%,52.3%,95.9%,77.5%,73%
COc1ccccc1CNCCCN1C(=O)c2ccc3c4c(ccc(c24)C1=O)C(=O)N(CCCN)C3=O,-51.1% (active),39.3%,–,-46.6% (active),-8.32% (active),-97.5% (active),-90.2% (active),5.1% (active),-57.3% (active),-61% (active)
COc1ccc(/C=C2/CN(C(=O)c3ccccc3F)C/C(=C\c3ccc(OC)cc3)C2=O)cc1,-82.5% (active),68.9%,–,9.44% (active),52%,48.6%,56.5%,69.4%,94.1%,-54.5% (active)
COc1cc(-c2nc(-c3nnc(-c4ccc(F)c(Cl)c4)o3)c3ccccn23)cc(OC)c1OC,15.2%,3.25% (active),–,31.8%,56.1%,39.7%,33.9%,41.4%,25.8%,58.2%
Clc1ccc(Nc2ccnc(NCCCNc3ccnc4cc(Cl)ccc34)n2)cc1,-69.3% (active),-89.2% (active),–,-93.2% (active),-27.5% (active),-100% (active),-90.5% (active),-92.1% (active),-91% (active),-77.5% (active)
